# Test results as given in PubChem BioAssay (NCATS).
# Records with an inconclusive call do not appear. Entries that show only a call come without a potency. Values without a mark were called inactive. Calls of active or inactive are those of the source. The call rests on the fitted dose curve; in most records, active means well fitted activation curve with a large enough effect; inconclusive means small, poorly fitted or top-dose-only effect; inactive means flat fitted curve, though single readings scatter.
# Assay: Primary redox qHTS assay for identification of artifact compounds. (AID 1845223)
# Conditions: Amplex Red/HRP redox cycling with DTT, fluorescence; series mostly up to 53.8 µM
# Summary of the method: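 Redox-cycling detection via DTT (250 uM final) oxidation coupled to Amplex Red (25 uM)/HRP (250 mU/mL) in HBSS. 15 min preincubation plus 30 min after DTT, room temperature. Ex/Em 525/598 nm; 4-parameter Hill fit against DMSO and 10 uM DA3003.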
Structure (SMILES),Potency,redox activity (% of DA3003)
C=C(C(=O)O)[C@@H]1CC[C@@]2(C)CC[C@@H](O)C(=C)C2C1 (stereo not given in full),inactive,–
CC1(C)C2CC[C@]3(C)C(C(=O)C=C4[C@H]5C[C@@](C)(C(=O)O)CC[C@]5(C)CC[C@]43C)[C@@]2(C)CC[C@@H]1O (stereo not given in full),inactive,–
Cc1nc(-c2cccnc2)sc1C(=O)Nc1ccccc1-c1cn2c(CN3CCOCC3)csc2n1,inactive,–
COc1cc(/C=C/C(=O)OC[C@H]2O[C@@H](OC3CC(C)=C(C(=O)O)C(C)(C)C3)[C@H](O)[C@@H](O)[C@@H]2O)cc(OC)c1O (stereo not given in full),inactive,–
CC(C)NC(=O)c1ccc(C#Cc2ccncc2)cn1,inactive,–
C[C@@H]1O[C@@H](O[C@H]2[C@@H]3C=CO[C@@H](O[C@@H]4O[C@H](CO)[C@@H](O)[C@H](O)[C@H]4O)[C@@H]3[C@@]3(CO)O[C@@H]23)[C@H](OC(=O)/C=C/c2ccc(O)cc2)[C@H](O)[C@H]1O,inactive,–
O=C(O)CC1CCC(c2ccc(-c3ccc(Nc4ccc(C(F)(F)F)nc4)cn3)cc2)CC1 (stereo not given),inactive,–
C[C@@H]1O[C@@H](OC2C(CO)OC(OCC3OC(OC(=O)[C@]45CCC(C)(C)CC4C4=CCC6[C@@]7(C)CC[C@@H](O)[C@](C)(C(=O)O)C7CC[C@@]6(C)[C@]4(C)CC5)C(O)C(O)C3O)C(O)C2O)[C@H](O)[C@H](O)[C@H]1O (stereo not given in full),–,10.6% [at 11.5 µM]
COc1cc(C(CO)CO[C@@H]2O[C@H](CO)[C@@H](O)[C@H](O)[C@H]2O)ccc1O (stereo not given in full),inactive,–
COC(=O)CCC1(C)C(C(C)(C)O)C(O)CC2(C)Oc3c(C)c4c(c(OC)c3CC21)C(=O)OC4 (stereo not given),inactive,–
